# From ChEMBL document CHEMBL1201862, “PubChem BioAssay data set” (2004)
# Among all 42,000 sequences or so, about 3,100 (7.4%) were called active. Cut-off read from the data, not from the text of the source: active = GI50 up to about 1.1 µM and inactive = higher. Only a sample is shown. Measured potencies and affinities stand elsewhere.
# System: Hs-578T
row,Substance,GI50 [µM]
1,"CISPLATIN, CHEMBL11359",4.98
2,"[Bis(aminomethyl)tetramethylenesilane]tetrachloropaltinum(IV), CHEMBL2146189",21.2
3,"[Bis(aminomethyl)dimethylsilane]tetrachloroplatinum(IV), CHEMBL2146190",> 100
4,"[Bis(aminomethyl)pentamethylenesilane]dichloropaltinum(II), CHEMBL2146202",1.18
5,"[Bis(aminomethyl)tetramethylenesilane]dichloropaltinum(II), CHEMBL2146205",32.4
6,"[Bis(aminomethyl)pentamethylenesilane]tetrachloropaltinum(IV), CHEMBL2146204",28.8
